Compounds with a hit are over-represented: about 2.4% of the library has one in this group of screens.
D2 PAM-1: positive allosteric modulators of human D2 dopamine receptor | P14416 | HEK293 T-REx D2, calcium flux, EC20 dopamine potentiation | potentiation, % at 10 µM | actives 0.34% (n = 340,000) | AID 485347;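 active means potentiation over 3 SD above the plate norm, cut at about 30% in these data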
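Using a no-wash calcium dye in inducible, force-coupled HEK293 Trex cells expressing D2, we tracked fluorescence each second for 180 s after compound, then for 180 s after EC20 dopamine to detect augmented signalling.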
D2 ag-1: human D2 receptor agonism in beta-arrestin assay; activation, % (test concentration not listed); actives 0.084% (n = 360,000); DiscoveRx PathHunter D2 beta-arrestin, luminescence, 90 min; 100% = 57 uM dopamine signal; P14416; in the data active means activation above about 40%; inconclusive means between about 15% and that limit
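Agonist mode: compounds alone added to overnight-plated D2 PathHunter cells for 90 min at 37 C, with 57 uM final dopamine (EC100) defining full response. Beta-arrestin recruitment detected by chemiluminescent reagent, read after 1 h at ambient temperature.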
D2 ag-2: D2 dopamine receptor (human) agonism; P14416; activation, % at 2 µM; actives 0.53% (n = 340,000); HEK293 T-REx D2 cells, calcium flux agonist mode;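 active means activation over 3 SD above normal in the single-dose calcium agonist read, cut at about 30% in these data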
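Agonism is scored from calcium flux in a force-coupled, inducible HEK293 cell line expressing D2, read kinetically for 180 s after compound addition against dopamine controls.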
D2 PAM-2: human D2 receptor positive allosteric modulation; P14416; DiscoveRx D2 beta-arrestin cells, luminescence, 90 min; 100% = 57 uM dopamine signal; potentiation, % (test concentration not listed); actives 0.23% (n = 360,000); in the data active means potentiation above about 50%; inconclusive means mostly about 30% to 49%
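D2 cells co-treated with compound plus 50 nM dopamine (EC20) for 90 min at 37 deg C to detect potentiation. Beta-arrestin recruitment was read as enzyme-fragment luminescence after 1 h at ambient temperature. Full response was set by 57 uM dopamine.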
D2 antag: antagonizes the human D2 dopamine receptor | HEK293 TREx D2 cells, calcium flux, dopamine EC80 | actives 2% (n = 340,000) | P14416 | inhibition, % at 10 µM; in the data active means inhibition above about 30%; inactive means below that, where a call was filed
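In this primary screen, negative modulation is detected by tracking calcium flux after an EC80 dopamine challenge in inducible HEK293 T-REx D2 cells preexposed to test compound for 180 s.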
D3 ag: activates human D3 dopamine receptor beta-arrestin recruitment. DiscoveRx D3 beta-arrestin cells, luminescence, 90 min. shares compounds with D2 ag-2. Potency, µM (titrated, usually from 76.9 µM), most hits filed as activators. actives 4% (n = 2,300); further: nearly all actives have a fitted effect of over 70% in size
Target sequence (P35462 whole entry, looked up): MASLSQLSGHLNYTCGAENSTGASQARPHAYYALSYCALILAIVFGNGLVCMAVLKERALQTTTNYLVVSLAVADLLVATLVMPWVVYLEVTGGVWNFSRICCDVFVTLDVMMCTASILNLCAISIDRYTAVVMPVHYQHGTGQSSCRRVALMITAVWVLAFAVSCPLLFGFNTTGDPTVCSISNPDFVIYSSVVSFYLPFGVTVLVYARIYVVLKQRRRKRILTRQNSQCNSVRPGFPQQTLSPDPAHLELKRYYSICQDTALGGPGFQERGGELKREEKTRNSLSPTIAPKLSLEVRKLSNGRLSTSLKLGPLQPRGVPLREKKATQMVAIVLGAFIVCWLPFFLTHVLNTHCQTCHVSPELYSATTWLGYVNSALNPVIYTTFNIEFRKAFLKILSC
D2 ag-3: counter-screen for D3 agonists: human D2 dopamine receptor agonism | shares compounds with D2 ag-2 | Potency, µM (doses to about 76.9 µM), actives largely listed as activators | DiscoveRx PathHunter D2 beta-arrestin, luminescence, 90 min; response scale: percent relative to full dopamine signal | actives 5.9% (n = 2,300); further: nearly all actives have a fitted effect of over 70% in size
Hits are given with their value; 0 = inactive; ? = inconclusive; - = no result shown. Unless noted, the call rests on the fitted dose curve; in most records, active means well fitted activation curve with a large enough effect; inconclusive means small, poorly fitted or top-dose-only effect; inactive means flat fitted curve, though single readings scatter.

SMILES | D2 PAM-1 | D2 ag-1 | D2 ag-2 | D2 PAM-2 | D2 antag | D3 ag | D2 ag-3
OCCC1CN(CCCc2ccccc2)CCN1Cc1ccc(F)cc1 (configuration not stated) | 0 | 0 | 0 | 0 | 0 | - | -
CC(C)c1c(C(=O)N/N=C/C=C/c2ccccc2)nnn1-c1nonc1N | 0 | 0 | 0 | 0 | 0 | - | -
Nc1c(Cl)cc(-c2[nH]c3cc(C(=O)NCCO)ccc3c(=O)c2O)cc1Cl | 0 | 0 | 0 | 0 | 0 | 0 | 0
O=C(Nc1ccccc1N1CCOCC1)c1cc(-c2ccco2)nc2ccccc12 | 0 | 0 | 0 | 0 | 0 | - | -
CN1CCN(C2Cc3ccccc3Sc3cc(C(F)(F)F)ccc32)CC1 (configuration not stated) | - | 0 | - | 0 | - | - | -
OC(CNCCc1ccc(C(F)(F)F)cc1)COc1cccc2ccccc12 (configuration not stated) | 0 | 0 | 0 | 0 | 0 | 0 | 0
O=C(c1ccc(N2CCCC2=O)cc1)N1CCN(c2ccccc2F)CC1 | 0 | 0 | 55 | 0 | 0 | ? | 0
CN(Cc1ccccc1)C(=O)COC(=O)c1ccccc1SCC(=O)N1CCCC1 | - | 0 | - | 0 | - | - | -
O=C(NC1(Cc2ccccc2)CCN(CCc2cccs2)C1=O)c1ccccc1 (configuration not stated) | 0 | 0 | 0 | 0 | 0 | 0 | 0
Cc1ccc(CS(=O)(=O)Cc2ccc(C(=O)NCCCN3CCOCC3)o2)cc1 | 0 | 0 | 0 | 0 | 0 | - | -
O=c1oc2cc(Cl)ccc2n1CSc1nc2ccccc2s1 | 0 | 0 | 0 | 0 | 0 | - | -
CN(C(=O)CSc1nnnn1-c1ccc(O)cc1)C1CCS(=O)(=O)C1 (configuration not stated) | 0 | 0 | 0 | 0 | 0 | - | -
O=C1C(Nc2ccccc2)=C/C(=N/S(=O)(=O)c2cccs2)c2ccccc21 | 0 | 0 | 0 | 0 | 0 | - | -
CN(CCOc1ccc(F)cc1)Cc1ccccc1 | 0 | 0 | 0 | 0 | 0 | - | -
OC(COc1ccc2ccccc2c1)CN1CCN(c2ccc(F)cc2)CC1 (configuration not stated) | 0 | 0 | 52.8 | 0 | 0 | ? | 0
OC(COCc1cccs1)CN1CCCCCC1 (configuration not stated) | 0 | 0 | 0 | 0 | 0 | - | -
COc1ccc(S(=O)(=O)N2CCC(N3CCN(c4ccccc4)CC3)CC2)cc1 | 0 | - | 73.5 | - | 61.4 | 0 | ?
CC1=NN(C(N)=S)C(=O)C1N=Nc1ccccc1C(=O)O (configuration not stated) | - | 0 | - | 0 | - | 0 | 0
O=C1CC(=O)CC(c2ccccc2)C1 | 0 | 0 | 0 | 0 | 0 | - | -
COc1ccc(/C=C2\OC(=S)N(C)C2=O)cc1 | 0 | 0 | 0 | 0 | 0 | - | -
COc1ccc(-c2cc3nc(NCc4ccc(C)cc4C)n(C)c(=O)c3s2)cc1OC | - | 0 | - | 0 | - | - | -
CN1CCN(c2nc(-c3ccc(Cl)s3)cs2)CC1 | 0 | 0 | 0 | 0 | 0 | - | -
CC(C)N1CCN(Cc2ccsc2)CC1CCO (configuration not stated) | 0 | 0 | 44 | 0 | 44 | 0 | 0
COc1ccccc1C(=O)NC(=S)Nc1ccc(S(=O)(=O)N2CCN(C)CC2)cc1 | 0 | 0 | 0 | 0 | 0 | - | -
Fc1ccccc1NC(=S)N1CCN(c2ccccn2)CC1 | 0 | 0 | 0 | 0 | 0 | - | -
SMILES | D2 PAM-1 | D2 ag-1 | D2 ag-2 | D2 PAM-2 | D2 antag | D3 ag | D2 ag-3
COc1ccc(OC)c(NC(=O)c2cccc(N3C(=O)C4C5CCC(C5)C4C3=O)c2)c1 (configuration not stated) | - | 0 | - | 0 | - | 0 | ?
O=C(Cn1cnc2ccccc2c1=O)NCC(=O)N1CCN(Cc2ccc3c(c2)OCO3)CC1 | 0 | 0 | 48 | 0 | 0 | 0 | 0
CC(COc1ccccc1)NC(C)C(O)c1ccc(O)cc1 (configuration not stated) | 0 | 0 | 77 | 0 | 90 | 0 | 0
C=CCc1cccc(C=Nc2c[nH]c(=O)[nH]c2=O)c1O | 0 | 0 | 0 | 0 | 0 | - | -
CC(C)Sc1nc(SCC(=O)NCc2ccco2)c2c3c(sc2n1)COC(C)(C)C3 | 0 | 0 | 0 | 0 | 0 | - | -
CC(=O)NC(c1cc(Cl)c2cccnc2c1O)C1CC1 (configuration not stated) | 0 | - | 0 | - | 0 | 0 | 0
CCCN(CC1CC1)C(=O)COC(=O)c1oc2c(F)cccc2c1C | 0 | ? | 43 | 0 | 41 | 0 | ?
COc1cc2c(cc1NC(=O)CSc1nnc(Cc3cccs3)n1C)oc1ccccc12 | 0 | 0 | 0 | 0 | 0 | - | -
CCOc1ccc(-n2c(=S)sc3c(=O)[nH]c(SCC(=O)NCc4ccco4)nc32)cc1 | 0 | 0 | 0 | 0 | 45.2 | 0 | 0
Cc1ccc(S(=O)(=O)c2c(N)n(CC3CCOC3)c3nc4ccccc4nc23)cc1 (configuration not stated) | 0 | 0 | 0 | 0 | 0 | - | -
CCC/C(=C1/c2ccccc2C(=O)N1c1ccccc1)c1ccc2c(c1)OCO2 | 0 | 0 | 0 | 0 | 0 | 0 | 0
CC(CCc1ccccc1)NC(=O)CN1CCc2ccccc2C1 (configuration not stated) | 0 | 0 | 71.3 | 0 | 67.9 | 0 | ?
Cc1cccc(C)c1N1CCN(CCn2c(=S)[nH]c3ccccc3c2=O)CC1 | 0 | 0 | 0 | 0 | 71 | 0 | 0
Cc1ccc(NC(=O)N2CCCC(c3ccccc3)C2)cc1 (configuration not stated) | - | ? | - | 0 | - | 0 | 0
O=S(=O)(Cc1ccccc1)N1CCC(N2CCN(c3ccccc3)CC2)CC1 | 0 | ? | 82.6 | 0 | 88.6 | ? | ?
COc1ccc(C(=O)O/N=C(/C)c2cccs2)cc1 | 0 | 0 | 0 | 0 | 0 | - | -
CC1CCCN(C(=O)Nc2cccc(NC(=O)N3CCCC(C)C3C)c2)C1C (configuration not stated) | 0 | 0 | 0 | 0 | 0 | - | -
O=C(COC(=O)c1cccc(S(=O)(=O)N2CCOCC2)c1)Nc1ccc2c(c1)OCO2 | 0 | 0 | 0 | 0 | 0 | - | -
OC(COc1ccc(Cl)cc1)CN1CCN(c2ccccn2)CC1 (configuration not stated) | - | 0 | - | 0 | - | - | -
COc1ccccc1NS(=O)(=O)c1cc(C(=O)NC2CCN(Cc3ccccc3)CC2)ccc1C | - | 0 | - | 0 | - | - | -
